Assay results taken from PubChem BioAssay AID1159580 (chemical genetic matrix, 2015).
Hit rate of the full screen: of about 5,500 compounds, about 2,000 (36%) were called active. Not shown: some 18% with an inconclusive outcome. Rule as the data show it: active = normalized growth mostly below about 0.91 (no sharp cut-off); inconclusive = no clear call, values can overlap the other calls; inactive = mostly above about 0.92. The list shows a part of the results.

Experiment: chemical genetic growth profiling, strain panel (AID 1159580);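 also: tested at 20 µM; growth read once vehicle control cultures reached saturation at 30 °C; 1 = growth at the plate median or of vehicle wells; lower values mean less growth of the strain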
Settings: growth OD

Measured: normalized growth

N#CCCC1(CCC#N)c2ccccc2-c2ccccc21
inactive: S. cerevisiae deletion strains, locus YAL013W, strain DEP1, active compounds read low 0.99 | S. cerevisiae deletion strains, locus YBR229C, strain ROT2, active compounds read low 1.02 | S. cerevisiae deletion strains, locus YDL101C, strain DUN1, active compounds read low 1.03 | S. cerevisiae deletion strains, locus YDL134C, strain PPH21, active compounds read low 1.02 | S. cerevisiae deletion strains, locus YDR150W, strain NUM1, active compounds read low 1.01 | S. cerevisiae deletion strains, locus YEL061C, strain CIN8, active compounds read low 1.01 | S. cerevisiae deletion strains, locus YGR078C, strain PAC10, active compounds read low 1.01 | S. cerevisiae deletion strains, locus YHR030C, strain SLT2, active compounds read low 1.05 | S. cerevisiae deletion strains, locus YHR087W, strain rtc3, active compounds read low 1.03 | S. cerevisiae deletion strains, locus YJR043C, strain POL32, active compounds read low 1.01 | S. cerevisiae deletion strains, locus YJR075W, strain HOC1, active compounds read low 1.01 | S. cerevisiae deletion strains, locus YLR039C, strain RIC1, active compounds read low 1.06 | S. cerevisiae deletion strains, locus YLR058C, strain SHM2 (second series), active compounds read low 1.01 | S. cerevisiae deletion strains, locus YLR085C, strain ARP6, active compounds read low 1.03 | S. cerevisiae deletion strains, locus YLR262C, strain YPT6, active compounds read low 1.01 | S. cerevisiae deletion strains, locus YML094W, strain GIM5, active compounds read low 1.03 | S. cerevisiae deletion strains, locus YMR219W, strain ESC1, active compounds read low 1.03 | S. cerevisiae deletion strains, locus YMR263W, strain SAP30, active compounds read low 1.02 | S. cerevisiae deletion strains, locus YNL153C, strain GIM3, active compounds read low 1.04 | S. cerevisiae deletion strains, locus YNL298W, strain CLA4 (second series), active compounds read low 1.01 | S. cerevisiae deletion strains, locus YNL322C, strain KRE1, active compounds read low 1.01 | S. cerevisiae deletion strains, locus YNR030W, strain Alg12, active compounds read low 1 | S. cerevisiae deletion strains, locus YOL006C, strain TOP1, active compounds read low 1.08 | S. cerevisiae deletion strains, locus YPL055C, strain LGE1, active compounds read low 1.03 | S. cerevisiae deletion strains, locus YPL241C, strain CIN2, active compounds read low 1.01 | S. cerevisiae deletion strains, locus YPR135W, strain CTF4, active compounds read low 1.11 | S. cerevisiae strains, strain wild type, active compounds read low 1.03
